Source: PubChem BioAssay
In the library only some 1.5% were active in any assay of this set; here they are far more common.
Polio RdRp inh: inhibitors of poliovirus RNA polymerase binding and polymerization | P03300 | poliovirus polymerase elongation, fluorescence polarization; active compounds read low | % elongation, % (compound at 16.7 µg/mL) | 150,000 tested, 0.66% active | AID 588519; in the data active means % elongation below about 90%
Mtb MenB inh: inhibitors of Mycobacterium tuberculosis MenB enzyme | MenB enzyme assay, absorbance read-out | inhibition, % (test concentration not listed) | 100,000 tested, 0.43% active | AID 540299; in the data active means inhibition above about 21%, passing the limit was not always enough
Target sequence (P9WNP5 whole entry, looked up): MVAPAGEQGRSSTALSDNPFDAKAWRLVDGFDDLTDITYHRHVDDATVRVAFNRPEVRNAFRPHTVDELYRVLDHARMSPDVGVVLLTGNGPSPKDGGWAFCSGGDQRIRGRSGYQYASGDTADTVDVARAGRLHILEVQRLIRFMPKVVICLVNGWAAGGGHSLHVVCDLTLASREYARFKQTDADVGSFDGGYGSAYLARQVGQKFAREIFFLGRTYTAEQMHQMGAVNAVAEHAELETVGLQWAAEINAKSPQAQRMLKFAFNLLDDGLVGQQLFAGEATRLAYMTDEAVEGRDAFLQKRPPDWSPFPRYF
MbtI inh: inhibitors of Mycobacterium tuberculosis siderophore enzyme MbtI | purified MbtI enzyme, fluorescence intensity read-out | inhibition, % (concentration not given with the values) | AID 493033 | 100,000 tested, 0.89% active | P9WFX0; in the data active means inhibition mostly above about 56%, no sharp cut-off; inactive means mostly below about 77%
Starred values were filed as active, the others as inactive; x = no result shown.

SMILES	Polio RdRp inh	Mtb MenB inh	MbtI inh
CC(C(=O)Nc1ccccc1C(=O)NC1CC1)N1C(=O)C2CC=CCC2C1=O (stereo unspecified)	104	-15	-9
Cc1ccc(C)n1-c1n[nH]c(=S)s1	99	-26	55
CC(=O)Nc1ccc(C(=O)CSc2nnc3n2CCCCC3)c(F)c1	103	-10	-4
FC(F)(F)c1cc(-c2ccc3c(c2)OCO3)nc(=S)[nH]1	102	34*	-143
OCC1CC(O)C(O)C(Oc2ccc3ccccc3c2)O1 (stereo unspecified)	100	-40	-7
CC(CN1CCCN(C)CC1)c1ccccc1 (stereo unspecified)	102	-22	-5
Cc1c(C(=O)N2CCCC2)oc2c1-c1nn(CC(=O)NCCCOC(C)C)cc1CC2	47*	x	x
c1ccc(-c2csc(NCc3ccco3)n2)cc1	x	x	-2
S=C(SN1CCOCC1)N1CCOCC1	77*	-69	x
COc1ccc(-c2noc(N(C)c3ccccc3)n2)cc1	106	-16	-16
